Whole data set: some 9,900 sequences, median “r (bound/input frequency ratio)” near 0.7, cut for the highest 2% near 6.5. This is one part of a sample in which the highest values are shown more often than they occur.
B1: ENSMUSG00000058297.485|Spock2 (ssRNA)
RNA: GGGAGUUCUACAGUCCGACGAUCGCUUCGAUAUCCGCAUGCUACUGGAGCUGCCCUACUAAGAGCCUCCUUAGCCCUGGGUGCUGGGAAGGAUGGUGUACGUUGGGGAAGUUUGAGGUUGGAGAGAGUAAAUGUGCCUUGAGAGACCACUCAGAGGUCCCAGGAGGAACGGGGGCGGGGCUUAGCCUGGGAGUUCUGGCAGGAGGCAAAGUUGGUGAGAGUCCUGGGACAUCUUACCCCCAGUGUUCCACAGGAGUCGUGACCACGUGUGAUGGGUGGGCACAGGUCUGCCUUGCUCCAGCCCCUCUUGCGGUCGCACUAGUGUGGAAUUCUCGGGUGUCAAGG
B2: ENSMUSG00000004113.268|Cacna1b (ssRNA)
RNA: GGGAGUUCUACAGUCCGACGAUCGCUUCGAUAUCCGCAUGCUACGUGUUACAAGAAACUGGCAGGAAGGAAAUGGCCCUGGAACAGGCCAGGUGCCUAGAGCUAAGUCAGGCCCCUGGCUUAGCACUAGAAAAAAUAAAACCUCAUGGCUGCUUUGCAAAGGGAAAACCCAUGCUCAGGAAGGUGUUCAGUGUGCACAGAUAGCUGGGAGGCCACGAGAGAAAGGUUGCACACAGACAGGCAGGCACUCCUUGGUGUGGUCUCUCUGUUUUGAAACUUCUGAUGACUUCUUGGUGGCUUGUUGCUCUUGCGGUCGCACUAGUGUGGAAUUCUCGGGUGUCAAGG
B3: ENSMUSG00000029028.187|Lrrc47|67:71 (ssRNA)
RNA: GGGAGUUCUACAGUCCGACGAUCGCUUCGAUAUCCGCAUGCUAGUCAGCGUGUCCCACUAUUCAUGUCCCAUCUCUGUGCAUCCUGACUGCGCACAUCCCAUCUCCGCAACACAACGCAUCUGUACCAGCACACAGCUGCCAUCCCUCGAGCCACAGUGCCUGGUCCUAAGGACCCAGCAGCUGCACAGAGGACUUGGUGGCCCCGUGCCUUGCCAUCUGGCUGAGAAGAGAACCAGACCCUCAGCCUUCCCCCUCGACACCUUCUCGUUGGUGACCUCUGACCUUAAAGGACCAUUUCUACCCUCUUGCGGUCGCACUAGUGUGGAAUUCUCGGGUGUCAAGG
B4: ENSMUSG00000061578.966|Ksr2 (ssRNA)
RNA: GGGAGUUCUACAGUCCGACGAUCGCUUCGAUAUCCGCAUGCUAGCCCUGGAUGUGACUAUAUGUGCUGAGAAGGGAAGGUAGUUUUCCCCCAGAAAGUCCCUUCUAAUAAACAUUGAUGACUUUAGAAUCCAUGACUCAGAAUUUUCCAGAGACCCAAUCCCUCGGGGUCCACUUAGUGAUGGGACCAUACAAGAGUUUAUUUCCAAUUAGAGAAUUGGGUCAACUGGGAAAGGCUUCUUUCCUGGUAACCCUGCUACUGAUACUAUGUUGAAACAGGAAUCGACUCUAACUGCUUUUUGGCCCUCUUGCGGUCGCACUAGUGUGGAAUUCUCGGGUGUCAAGG
B5: ENSMUSG00000031028.668|Tub (ssRNA)
RNA: GGGAGUUCUACAGUCCGACGAUCGCUUCGAUAUCCGCAUGCUAGGCAAAAUUUCUCUAGCUGAGAGCACACUUAGCCAGUUUUCACGCCUAGAACAUAUAUGUCGAUUUGCACAUGAUUGUCUUUUCCUAUUUUGGAGUGGUCAGACAUUUUAUUUUUGUUCAAAAUUAUCUGGAGUUUUAGACAAACUUGCAAAACUGUGCUUUUAUUAAGUGACUUUUUGAAUAAACUUUUUGGUAUUCUGAAGCAAAUGUAUUUAUUUAUUGGUAUGUGCAAUGACAAACUUGGUAUUUUCCCAUAAUGACUCUUGCGGUCGCACUAGUGUGGAAUUCUCGGGUGUCAAGG
B6: ENSMUSG00000061578.140|Ksr2 (ssRNA)
RNA: GGGAGUUCUACAGUCCGACGAUCGCUUCGAUAUCCGCAUGCUAGGCUGUGGCAAGAGAGUUCUGGUGUGUUCUCUCUGUGGGGCUAGCAAUGCCGGGGUUAAGUUCUCCCUCGGUGAUGGAGACGGUCCUGGGUAUGCAUGAUGGGUUACAUGGGUGUGUGUGUGUGUGUAACUGUUUACAAUGGUCUCCCUGCCUCUCACGGGCUGUGUUCCAGGAGAAUGCACAUAGAGAGGUUCUGUGGUCUCUGCUGUCGCCUGGUGCUGAAUCCUGAGUGGUUUCCCCACUGAGGACCCUGUGACCCUCUCUUGCGGUCGCACUAGUGUGGAAUUCUCGGGUGUCAAGG
B7: ENSMUSG00000061578.854|Ksr2|32:36 (ssRNA)
RNA: GGGAGUUCUACAGUCCGACGAUCGCUUCGAUAUCCGCAUGCUAAGAGCAAUACAGGAAAAGGUCAGGGGUGAGAACACACAUUGCCACUUCCUCCAGCUAGGACCUUUGAGCAUCACAUUGUGAAGCCAUCCAGGGACUUGGGGGUUAGGUCAGAGGUAUCAAUACAUCUCCGGAAACAUCGUCACAGAUACCUAGAGGUACUUCAUUGAUCCCUUGAAAAGCAUGUCUUAAUUCUGUUAAGAUGUCAAUCAAGAUUACACAUCUCACUGCUUCACAGGCCAUCAGGGCCCCAUUCUGAGGUCCUCUUGCGGUCGCACUAGUGUGGAAUUCUCGGGUGUCAAGG
B8: ENSMUSG00000090935.379|Synj2bp (ssRNA)
RNA: GGGAGUUCUACAGUCCGACGAUCGCUUCGAUAUCCGCAUGCUAAGAUGCAGGGAUAUUGGUGAGGUGGGAGCUGUCCUGUUUAUGUAACAUCUAAGUUGGUUUUAGAGUACUGAGGAUAGUUGAACCAAGCCUAUUUUUUUUCCACUUUAACAAAAUAAUUUCCUUCUUUUCAGUAAAUUGGCCAGACUAUUAUUUUGACAUAAGAUUAUGAAGAGUUUUCCCGACAGUCUAGCAGUCACUUAACAGAUGUUGAUUGCACAUUAGUUUUGUCAGGACACCUUUAUAAAAAGAGAAAUGCACAUCUCUUGCGGUCGCACUAGUGUGGAAUUCUCGGGUGUCAAGG
B9: ENSMUSG00000061578.1219|Ksr2 (ssRNA)
RNA: GGGAGUUCUACAGUCCGACGAUCGCUUCGAUAUCCGCAUGCUACAGCAUGCUUCACUCUAUGAAUGAGCCGCUGGGAUAUUGACAUGGAGAUGUGUUGAUGGAAAAAGCCUCCACACCCAACAUAACUCUCCAGAGAGAUAUUGAAAGUGAUGGGCAGAGAGUCUGACAAUGACCCAGGGGUCAUUGUGAGUCCUAGGCUGAAUCUGUAAUGGGGUCCAAAGUGCAGGAGAGACUGCAUUCACCUUGUUGGUGGGGUGGGGCUUCUUUCAUUACUUUAAGUAUCUGUAUGGGCUUGAGGCAUGCUCUUGCGGUCGCACUAGUGUGGAAUUCUCGGGUGUCAAGG

Molecular target: TDP-43 (Homo sapiens, UniProt Q13148 1-414)
Sequence (Q13148 whole entry): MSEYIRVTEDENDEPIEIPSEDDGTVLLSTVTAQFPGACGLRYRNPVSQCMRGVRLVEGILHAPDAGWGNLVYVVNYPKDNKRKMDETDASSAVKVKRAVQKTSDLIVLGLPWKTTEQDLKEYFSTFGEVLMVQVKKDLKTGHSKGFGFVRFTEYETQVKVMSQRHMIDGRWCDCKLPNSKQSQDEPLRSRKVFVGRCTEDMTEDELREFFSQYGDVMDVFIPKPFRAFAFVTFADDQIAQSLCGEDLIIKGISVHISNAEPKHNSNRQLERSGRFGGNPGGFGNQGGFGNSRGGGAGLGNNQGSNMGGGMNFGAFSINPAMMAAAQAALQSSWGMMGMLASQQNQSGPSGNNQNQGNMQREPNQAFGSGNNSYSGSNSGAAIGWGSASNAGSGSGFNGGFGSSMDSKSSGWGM
Assay: RNA Bind-n-Seq with designed 260-mer pool; 25 mM Tris-HCl, 150 mM KCl, 3 mM MgCl2, BSA (printed 500 mg/mL), 20 units/mL SUPERase IN; pH not stated; 500 nM RNA pool, 1 h, 4 C; TDP-43 5, 50, 500 nM; high values mean tight binding
Conditions: protein: recombinant; tags: SBP (GST cleaved off with PreScission; pGEX-GST-SBP)
Outline: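 An in vitro-transcribed pool of 260-nt 3′ UTR oligos (500 nM) was incubated for 1 h at 4 °C with recombinant SBP-tagged TDP-43 at 5, 50 or 500 nM held on streptavidin beads. The buffer contained 25 mM Tris-HCl, 150 mM KCl, 3 mM MgCl2, BSA and SUPERase IN. Biotin-eluted bound RNA was sequenced, and binding, R, is each oligo's normalized read abundance in the bound sample over that in input.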

Binder | binding signal
B1 | 5.55 R (bound/input frequency ratio)
B2 | 0.57 R (bound/input frequency ratio)
B3 | 1.42 R (bound/input frequency ratio)
B4 | 0.302 R (bound/input frequency ratio)
B5 | 0.159 R (bound/input frequency ratio)
B6 | 5.07 R (bound/input frequency ratio)
B7 | 0.103 R (bound/input frequency ratio)
B8 | 0.043 R (bound/input frequency ratio)
B9 | 0.535 R (bound/input frequency ratio)
